HSP90 refold inh: HSP90 refolding inhibition in rabbit reticulocyte lysate; luciferase refolding luminescence, 3 h; inhibition, % at 5.6 µM; 0.91% of 290,000 active; AID 1789;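 active = inhibition above the screen-wide mean plus 3 SD, computed separately per campaign, cut at about 16% in these data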;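 also: 0% = DMSO wells and 100% = 60 µM geldanamycin wells; inhibitors lower the luminescence because luciferase stays unfolded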
SENP7 inh: blocks the human protease SENP7; Q9BQF6; recombinant SENP7, Z-RLRGG-aminoluciferin luminescence, 40 min; 1.5% of 330,000 active; inhibition, % at 5 µM;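 active = inhibition above about 50% at the single test dose, limit read from the data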;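 also: plate controls were DMSO with enzyme for no effect and no enzyme buffer wells for full effect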
Platelet DG rel: modulates dense granule release in human platelets. 0.22% of 300,000 active. inhibition, %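 (compounds screened at 7.5 µM in platelet-rich plasma)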. AID 1663. human platelet-rich plasma, SFLLRN dense granule ATP release, luminescence;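 active = mean replicate score, as percent of positive control, at or above 50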
SENP6 block: SENP6 protease inhibition. Q9GZR1. Recombinant SENP6 catalytic domain, aminoluciferin luminescence. inhibition, % at 10 µM. 1.8% of 330,000 active. AID 2599;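 active = inhibition above about 50% at the single tested dose, limit read from the data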;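 also: plate controls were DMSO wells with enzyme for no effect and DMSO wells lacking enzyme for full effect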
SENP8 block-1: blocks the human protease SENP8; 1.2% of 330,000 active; Q96LD8; purified SENP8, Z-RLRGG-aminoluciferin cleavage, luminescence; inhibition, % at 10 µM; in the data active = inhibition above about 50%
Target sequence (Q96LD8 whole entry, looked up): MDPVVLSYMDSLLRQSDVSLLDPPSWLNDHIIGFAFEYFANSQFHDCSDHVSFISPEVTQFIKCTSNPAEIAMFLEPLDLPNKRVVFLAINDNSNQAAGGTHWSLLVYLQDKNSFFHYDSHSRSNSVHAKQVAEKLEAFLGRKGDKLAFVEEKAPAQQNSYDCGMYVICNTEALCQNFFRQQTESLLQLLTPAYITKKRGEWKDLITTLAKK
SENP8 block-2: inhibitors of human SENP8 protease; recombinant SENP8, Nedd8 substrate fluorescence; Q96LD8; 0.64% of 360,000 active; inhibition, % at 20 µM; in the data active = inhibition mostly above about 40%, no sharp cut-off; inactive = mostly below about 27%
SENP8 conf-1: human SENP8 inhibition, confirmed. inhibition, % at 12.5 µM. shares compounds with SENP7 inh. Recombinant SENP8, Z-RLRGG-aminoluciferin luminescence, 60 min. 40% of 6,200 active. AID 488912;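 active = mean inhibition across replicates above about 50%, limit read from the data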
SENP6 confirm: confirmation of human SENP6 protease inhibitors; shares compounds with SENP7 inh; recombinant SENP6, Z-RLRGG-aminoluciferin luminescence; inhibition, % at 12.5 µM; 58% of 6,200 active; AID 488915
SENP7 conf: confirmation of human SENP7 protease inhibitors; shares compounds with SENP7 inh; recombinant SENP7, Z-RLRGG-aminoluciferin luminescence, 40 min; inhibition, % at 12.5 µM; 69% of 6,200 active
Casp3 select: inhibits human caspase-3 in SENP selectivity test | purified caspase-3, Z-DEVD-aminoluciferin luminescence, 60 min | AID 488918 | inhibition, % at 12.5 µM | shares compounds with SENP7 inh | 60% of 6,200 active;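 active = mean inhibition above about 50%, limit read from the data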;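 also: plate controls were enzyme with DMSO for no effect and wells without caspase-3 for full effect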
Target sequence (P42574 28-227 limits assumed): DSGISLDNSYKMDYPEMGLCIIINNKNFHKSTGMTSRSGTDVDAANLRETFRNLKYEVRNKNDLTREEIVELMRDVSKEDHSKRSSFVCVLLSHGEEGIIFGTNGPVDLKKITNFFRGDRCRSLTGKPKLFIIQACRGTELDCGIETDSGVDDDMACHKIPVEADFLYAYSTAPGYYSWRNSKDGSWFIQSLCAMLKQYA
Luc interf: counter-screen for SENP inhibitors: luminescence interference; shares compounds with SENP7 inh; Pre-incubated SENP8/Z-RLRGG-aminoluciferin, luciferase luminescence interference; inhibition, % at 12.5 µM; 39% of 6,200 active;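 active = mean inhibition above about 50% when retested at one dose, limit read from the data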;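 also: plate controls were DMSO wells with completed reaction for no effect and substrate without enzyme for full effect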
SENP8 conf-2: SENP8 (human) inhibition, single concentration confirmation; shares compounds with SENP8 block-2; purified SENP8, Nedd8-AMC/pro-Nedd8 cleavage fluorescence, 30 min; inhibition, % at 25 µM; 15% of 1,400 active; AID 624319; in the data active = inhibition mostly above about 39%, no sharp cut-off; inactive = mostly below about 34%
Numbers without * were called inactive. Compounds with a hit are over-represented: about 2.8% of the library has one in this group of screens.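 The calls were made as follows, unless noted: active = mean inhibition above about 50% in the one-dose retest (limit read from the data); inactive = the rest.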

How did O=[N+]([O-])c1cc(F)c(N2CCCCC2)cc1Br do in these assays?
HSP90 refold inh: -2; SENP7 inh: 0; Platelet DG rel: 10; SENP6 block: 0; SENP8 block-1: -4; SENP8 block-2: 40*; SENP8 conf-2: 5

What do the screens show for `CN1CCN(c2cc(N3CCCC3)c([N+](=O)[O-])cc2F)CC1`?
HSP90 refold inh: 0; SENP7 inh: 3; Platelet DG rel: 0; SENP6 block: -13; SENP8 block-1: -1; SENP8 block-2: 45*; SENP8 conf-2: 16

How did Nc1ccccc1C(=O)OCCOc1ccccc1 do in these assays?
HSP90 refold inh: 1; SENP7 inh: 95*; SENP6 block: 90*; SENP8 block-1: 86*; SENP8 block-2: inactive; SENP8 conf-1: 92*; SENP6 confirm: 92*; SENP7 conf: 99*; Casp3 select: 81*; Luc interf: 90*

What do the screens show for `O=C(NC1(C(F)(F)F)Oc2ccc(Cl)cc2O1)N1CCC2(CC1)OCCO2` (stereo unspecified)?
HSP90 refold inh: -3; SENP7 inh: 7; Platelet DG rel: 2; SENP6 block: 25; SENP8 block-1: 1; SENP8 block-2: 40*; SENP8 conf-2: 17

How did O=C(CCC(=O)N1C[C@H]2C[C@@H](C1)c1cccc(=O)n1C2)NCc1ccccc1 do in these assays?
HSP90 refold inh: -3; SENP7 inh: -3; Platelet DG rel: -6; SENP6 block: -19; SENP8 block-1: -2; SENP8 block-2: 21

How did O=c1[nH]c(=S)[nH]c(O)c1N=Nc1ccc2c(c1)OCCO2 do in these assays?
HSP90 refold inh: 2; SENP7 inh: 92*; Platelet DG rel: 17; SENP6 block: 92*; SENP8 block-1: 87*; SENP8 block-2: 42*; SENP8 conf-1: 1; SENP6 confirm: 25; SENP7 conf: 55*; Casp3 select: 64*; Luc interf: -1; SENP8 conf-2: 6

How did COC(=O)C1C(C(=O)O)C2(Cl)C(Cl)=C(Cl)C1(Cl)C2(Cl)Cl (stereo unspecified) do in these assays?
SENP8 block-2: 9

How did Nc1c(C(=O)NCCN2CCOCC2)c2nc3ccccc3nc2n1Cc1ccccc1 do in these assays?
HSP90 refold inh: 2; SENP7 inh: 6; Platelet DG rel: -7; SENP6 block: 25; SENP8 block-1: 0; SENP8 block-2: -425

What do the screens show for `COCCCn1c(N)c(C(=O)Nc2ccccc2)c2nc3ccccc3nc21`?
HSP90 refold inh: 1; SENP7 inh: 1; Platelet DG rel: -31; SENP6 block: 22; SENP8 block-1: 8; SENP8 block-2: -430

Results for COc1ccc(N=Nc2c(O)[nH]c(=S)[nH]c2=O)cc1 ?
HSP90 refold inh: -1; SENP7 inh: 66*; Platelet DG rel: -2; SENP6 block: 76*; SENP8 block-1: 66*; SENP8 block-2: 21; SENP8 conf-1: 27; SENP6 confirm: 79*; SENP7 conf: 51*; Casp3 select: 78*; Luc interf: 7

How did C=CCOC(=O)c1ccccc1N do in these assays?
SENP7 inh: 3; SENP6 block: -11; SENP8 block-1: -18; SENP8 block-2: -420

Results for O=C1NC(=O)C(CCc2ccncc2)(Cc2ccc3c(c2)OCO3)C(=O)N1CCc1ccccc1 (stereo unspecified) ?
HSP90 refold inh: 2; SENP7 inh: 12; Platelet DG rel: -5; SENP6 block: 2; SENP8 block-1: 1; SENP8 block-2: 29*; SENP8 conf-2: 13

How did O=[N+]([O-])c1cc([As](=O)(O)c2ccc(O)c([N+](=O)[O-])c2)ccc1O do in these assays?
HSP90 refold inh: 4; SENP7 inh: 6; Platelet DG rel: -8; SENP6 block: -10; SENP8 block-1: -1; SENP8 block-2: 23

Results for CCOP(=S)(OCC)Oc1nc(Cl)c(Cl)cc1Cl ?
SENP7 inh: 6; SENP6 block: -6; SENP8 block-1: -7; SENP8 block-2: 0

Results for O=C(CCC(=O)N1C[C@H]2C[C@@H](C1)c1cccc(=O)n1C2)NCc1cccc(C(F)(F)F)c1 ?
HSP90 refold inh: -3; SENP7 inh: -5; Platelet DG rel: 0; SENP6 block: -3; SENP8 block-1: 0; SENP8 block-2: 50*; SENP8 conf-2: 6

What do the screens show for `COC1C(OC(=O)c2ccc(C)[nH]2)C(O)C(Oc2ccc3c(O)c(NC(=O)c4ccc(O)c(CC=C(C)C)c4)c(=O)oc3c2Cl)OC1(C)C` (stereo unspecified)?
HSP90 refold inh: -4; SENP7 inh: -4; SENP6 block: 24; SENP8 block-1: 23; SENP8 block-2: 40*; SENP8 conf-2: 0

Results for Cc1cc(C(=O)CS(=O)(=O)c2ccccc2)cc(C)c1OC(=O)N(C)C ?
HSP90 refold inh: 2; SENP7 inh: 45; Platelet DG rel: -4; SENP6 block: 54*; SENP8 block-1: 37; SENP8 block-2: 10; SENP8 conf-1: 44; SENP6 confirm: 41; SENP7 conf: 78*; Casp3 select: 79*; Luc interf: 36

How did O=c1[nH]c(=S)[nH]c(O)c1N=Nc1cc(S(=O)(=O)Nc2ccc(Cl)cc2)ccc1Cl do in these assays?
SENP7 inh: -2; SENP6 block: 17; SENP8 block-1: 6; SENP8 block-2: 41*; SENP8 conf-2: 11

What do the screens show for `CCC1(CC)C(=O)NC(=Nc2cccc(C(F)(F)F)c2)NC1=O`?
HSP90 refold inh: 3; SENP7 inh: 3; Platelet DG rel: -2; SENP6 block: -4; SENP8 block-1: 2; SENP8 block-2: 8

What do the screens show for `NS(=O)(=O)c1ccc(N=Nc2c(O)[nH]c(=S)[nH]c2=O)cc1`?
HSP90 refold inh: 3; SENP7 inh: 11; Platelet DG rel: -16; SENP6 block: 33; SENP8 block-1: -9; SENP8 block-2: 26

How did O=c1[nH]c(O)c(Cc2ccc3c(c2)OCO3)c(=O)[nH]1 do in these assays?
HSP90 refold inh: 2; SENP7 inh: 2; Platelet DG rel: 8; SENP6 block: -24; SENP8 block-1: -4; SENP8 block-2: 13

Compound activity: PubChem, several laboratories
